# Assay results: PubChem BioAssay
# A number with no mark means an inactive call. The rule behind the calls is not given here.
# Target: Pantothenate synthetase (Mycobacterium tuberculosis (strain ATCC 25618 / H37Rv)) (UniProt P9WIL5)
# Assay: Coupled enzyme confirmation of inhibitors against recombinant Mtb PanC (AID 375);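 note: 0% = full reaction with vehicle and 100% = no enzyme background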
# Conditions: coupled enzyme assay; at 10 µM, active compounds read high
# Sequence of Pantothenate synthetase (Mycobacterium tuberculosis (strain ATCC 25618 / H37Rv)) (P9WIL5 whole entry, looked up): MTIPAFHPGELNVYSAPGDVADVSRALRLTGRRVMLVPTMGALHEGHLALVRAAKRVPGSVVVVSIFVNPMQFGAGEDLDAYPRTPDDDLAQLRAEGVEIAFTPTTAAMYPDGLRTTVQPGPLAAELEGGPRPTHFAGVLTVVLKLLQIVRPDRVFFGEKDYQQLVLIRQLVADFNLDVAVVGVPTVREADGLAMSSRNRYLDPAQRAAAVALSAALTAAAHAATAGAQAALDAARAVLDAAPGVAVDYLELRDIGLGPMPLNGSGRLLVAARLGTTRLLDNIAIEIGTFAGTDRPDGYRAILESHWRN
row,Compound,inhibition
1,CC(=O)Nc1ccccc1OCc1nnc(-c2cccs2)o1,0%
2,O=C(OCC(=O)c1c[nH]c2ccccc12)C1=COCCO1,0%
3,CN(C(=O)C(Cl)Cl)c1ccc(OC(=O)c2ccco2)cc1,7%
4,CCC(C(=O)Nc1ncccn1)(C(F)(F)F)C(F)(F)F,0%
5,Nc1ccc(S(=O)(=O)NC(=O)c2ccccc2)cc1,0%
6,O=C1CCCN1Cc1ncnn1-c1ccccc1,4%
7,Cc1ccc(Cn2c(=O)c3ccccc3n3c(CCC(=O)O)nnc23)cc1,0%
8,O=C(CCCn1c(=O)[nH]c2ccsc2c1=O)N1CCN(c2ccccn2)CC1,3%
9,CC1C(=O)C(C)C(c2cccs2)NC1c1cccs1 (centres undefined),0%
10,Cn1c(=O)[nH]c(=O)c2[nH]c(CN3CCN(C(=O)c4ccco4)CC3)nc21,0%
11,CCOC(=O)CSC1=C(C#N)C(c2ccc(C)cc2)C(C(=O)OC)C(=O)N1 (centres undefined),0%
12,COc1ccc(-c2nnc(SCC(=O)Nc3sc4c(c3C#N)CCC4)n2CC2CCCO2)cc1 (centres undefined),0%
13,CC(C)=CC(=O)Nc1ccc(Br)cc1,0%
14,CN(C)S(=O)(=O)c1ccc(/C(O)=C2/C(=O)C(=O)N(CCN3CCCCC3)C2c2cccnc2)cc1 (centres undefined),0%
15,Cc1cc(C)nc(N2CCCC(C(=O)Nc3nc4ccc(S(C)(=O)=O)cc4s3)C2)n1 (centres undefined),4%
16,COc1ccc(CNc2nc(NCc3ccc(OC)cc3)n(S(C)(=O)=O)n2)cc1,0%
17,Cc1onc(-c2ccccc2Cl)c1C(=O)Nc1cnn(Cc2ccccc2)c1,0%
18,O=C(CSc1ncnc2c1oc1ccccc12)Nc1ccccc1F,2%
19,COCC(=O)Nc1sc2c(c1C(=O)OC)CCC(C)C2 (centres undefined),6%
20,COc1ccc(CC(NC(C)=O)C(=O)NC2CCN(c3nc(C)cc(C)c3C#N)CC2)c(OC)c1 (centres undefined),0%

row,Compound,inhibition
1,O=C1CN(C(=O)COC(=O)C23CC4CC(CC(O)(C4)C2)C3)c2ccccc2N1,19%
2,O=S(=O)(c1ccc(Br)s1)N1CCCCC1,0%
3,CCn1c(=O)c2cc(S(=O)(=O)NCc3ccccc3)ccc2n(CC)c1=O,0%
4,CCOC(=O)c1ccc(NC(=O)N2CCN(Cc3cccc(F)c3)CC2)cc1,0%
5,O=C(Oc1ccccc1)c1cccc(COC(=O)c2cnccn2)c1,5%
6,Cc1cc(=O)n2nc(N3CCCC(C(=O)N4CCN(C)CC4)C3)sc2n1 (centres undefined),1%
7,CCOC(=O)N1CCC(n2c(SCC(=O)NCc3ccco3)nc3ccsc3c2=O)CC1,0%
8,O=C(CCNNC(=O)c1ccncc1)NCc1ccccc1,0%
9,Fc1ccccc1C(c1nnnn1Cc1ccc2c(c1)OCO2)N1CCN(Cc2ccccc2)CC1 (centres undefined),3%
10,Cc1ccc(NC(=O)CNc2cccc(C)c2C)c(C)c1,0%
11,Cc1ccc(-c2nnc(-c3cccc(Br)c3)o2)cc1,0%
12,CC(C(N)=O)N1C(=O)C2C3C=CC(C3)C2C1=O (centres undefined),2%
13,O=C(OCC#CCSc1nnc(-c2ccncc2)o1)c1cccs1,0%
14,O=C(O)c1cc2cc(F)ccc2[nH]1,2%
15,O=C(NCc1ccco1)C1Cc2ccccc2CN1S(=O)(=O)c1ccccc1F (centres undefined),1%
16,C/C(N)=C(/C#N)C(=O)COC(=O)COc1ccc(Cl)cc1,5%
17,CCOC(=O)N1CCC(NC(=O)c2ccc3c(c2)N(CC)CCS3)CC1,5%
18,CCn1c(=O)n(CC(=O)N(C)Cc2ccccc2)c(=O)c2ccccc21,12%
19,Cc1ccc(-c2nnc(N3CCN(C(=O)CN4C(=O)c5ccccc5C4=O)CC3)c3ccccc23)cc1,0%
